ID4 SMM = binders of human ID4 protein; P47928; small molecule microarray, Flag-ID4 binding, fluorescence F/B; calls only; 1.2% of 31,000 active; AID 624137; call rule not given here;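 also: a binder raises fluorescence above local background on the spot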
Target sequence (P47928 whole entry, looked up): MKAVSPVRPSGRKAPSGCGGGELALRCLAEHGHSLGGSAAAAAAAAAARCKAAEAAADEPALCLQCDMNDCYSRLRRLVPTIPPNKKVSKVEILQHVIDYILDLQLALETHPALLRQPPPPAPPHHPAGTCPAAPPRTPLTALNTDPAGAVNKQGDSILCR
p53 PUMA act = re-activators of the mutant p53 pathway | SW480 PUMA-promoter luciferase, p53 mutant reactivation | 1.5% of 28,000 active | AID 624151 | activation, % at 9.98 µM; in the data active = activation above about 52%; inconclusive = no clear call, values can overlap the other calls
Of the large screens only hits and unclear results are named; the others gave an inactive call. An excerpt weighted towards active compounds, which were near 2.3% of everything screened.

COc1ccc(CN(C)C[C@@H]2Oc3ccc(NC(=O)Cc4cn(C)c5ccccc45)cc3C(=O)N([C@@H](C)CO)C[C@@H]2C)cc1	ID4 SMM active
COC(=O)[C@]1(CO)N=C(c2ccc(OCCCO)cc2)O[C@@H]1c1ccccc1N=[N+]=[N-]	none (no result: p53 PUMA act)
Cn1c(CN2C(=O)CSc3ccc(C(F)(F)F)cc32)nnc1SCc1ccccc1	none
Cc1ccc(NC(=O)COc2ccc(Cl)cc2)c([N+](=O)[O-])c1	p53 PUMA act 95
COc1ccc2cc(C(=O)NCc3ccco3)c(=O)oc2c1	p53 PUMA act 74
Cc1cc(OCC(=O)Nc2cccc(-c3nnc(-c4ccccc4)o3)c2)cc(C)c1Cl	p53 PUMA act inconclusive
O=C(NCc1nc2ccccc2[nH]1)C1=C[C@H](C2CC2)C[C@H](OCc2ccc(CO)cc2)O1	ID4 SMM active (no result: p53 PUMA act)
O=C(CCCN1C(=O)c2ccccc2C1=O)Nc1ccc(Cl)cc1C(F)(F)F	none
Cc1cc(C)n(CC(O)COc2ccc(C(=O)c3ccc(Cl)cc3)cc2)n1 (stereo unspecified)	none
COC(=O)c1ccccc1NC(=O)COc1ccccc1F	none
Cn1c(=O)c2c(ncn2CCCN)n(C)c1=O	none
CC(C)(C)c1ccc(-c2nnc(SCc3cccc(C(N)=O)c3)n2-c2ccc3c(c2)OCO3)cc1	none
O=C(COc1ccc(Cl)cc1Cl)Nc1ccccc1[N+](=O)[O-]	none
CC(C)n1cnc2c(NCc3ccccc3)nc(NCCO)nc21	p53 PUMA act 92
O=C(c1ccc([N+](=O)[O-])cc1)N(Cc1cc2ccccc2[nH]c1=O)c1ccccc1	ID4 SMM active
COc1cc(NC(=O)COc2ccc(C(C)(C)C)cc2Br)c(OC)cc1Cl	none
CC1=C(C(=O)OCc2ccccc2)C2(O)C(=O)c3ccccc3C2(O)N1 (stereo unspecified)	none
Cc1ccc(C)c(OCC(=O)Nc2cccc(-c3nnc(-c4ccco4)o3)c2)c1	p53 PUMA act 102
COc1ccc([N+](=O)[O-])cc1NC(=O)CN(C)S(=O)(=O)c1ccc(C)cc1	none
CS(=O)(=O)N(CC(=O)Nc1ccccc1C(=O)O)c1cccc(Cl)c1	none
O=C(CSc1nc(-c2ccccc2)cs1)Nc1ccc(Cl)cc1Cl	p53 PUMA act inconclusive
COc1cccc(S(=O)(=O)N(C)C[C@H]2Oc3ncc(-c4cccc(C(=O)N(C)C)c4)cc3C(=O)N([C@H](C)CO)C[C@@H]2C)c1	ID4 SMM active
CC(=O)c1ccc(NC(=O)CSc2nc(O)c(-c3ccccc3)c(=O)[nH]2)cc1	none
O=C(O)CCCC(=O)Nc1cc(C(=O)O)ccc1Cl	none
CC(=O)c1ccc(NC(=O)CSc2nc(-c3ccccc3)c(C#N)c(=O)[nH]2)cc1	p53 PUMA act 59
CCc1ccc(OCC(=O)Nc2cccnc2)c(Br)c1	p53 PUMA act 96
O=C(CCc1nc(-c2ccc(Cl)cc2)no1)N1CCOCC1	none
CC(C)(C)c1ccc(OCC(=O)NCc2ccco2)c(Br)c1	p53 PUMA act 88
CC(C)c1ccccc1NC(=O)CSc1nc(-c2ccccc2)cc(=O)[nH]1	none
Cc1cc(Cl)ccc1NC(=O)CN(c1ccc(Cl)cc1)S(C)(=O)=O	none
Cc1cc(OCC(=O)NCc2ccco2)cc(C)c1Br	none
COc1ccccc1NC(=O)Cn1nnc(-c2cccs2)n1	none
COc1c2c(cc3oc(=O)ccc13)OC(C)(C)C=C2	none (no result: p53 PUMA act)
CC(=O)c1cccc(NC(=O)CNS(=O)(=O)c2ccc(Br)cc2)c1	none
O=C(NCc1c(OC(=O)c2ccccc2[N+](=O)[O-])ccc2ccccc12)c1ccccc1	none
COc1ccc(OC)c(NC(=O)Nc2cccc(Cn3cccn3)c2)c1	none
C[C@H]1CN([C@@H](C)CO)C(=O)c2cc(-c3cccc(C(=O)N(C)C)c3)cnc2O[C@H]1CN(C)S(=O)(=O)c1cccc(F)c1	none (no result: ID4 SMM)
COc1ccc(NC(=O)CSc2nc3sc4c(c3c(=O)n2-c2ccccc2)CCCC4)c([N+](=O)[O-])c1	none
O=C(COc1ccc2ccccc2c1Br)NCc1ccccn1	p53 PUMA act 96
C[C@@H]1CN([C@@H](C)CO)C(=O)c2cc(C#Cc3cccnc3)cnc2O[C@@H]1CN(C)Cc1ccncc1	ID4 SMM active
CNC[C@@H]1Oc2c(NC(=O)Nc3ccc4c(c3)OCO4)cccc2C(=O)N([C@@H](C)CO)C[C@H]1C	none (no result: ID4 SMM)
Cc1ccccc1CN(CC(N)=O)S(=O)(=O)c1ccc(Cl)cc1	none
CCc1ccc(OCC(=O)Nc2ccc(C)cc2[N+](=O)[O-])cc1	p53 PUMA act 66
CCOC(=O)c1c(NC(=S)NCc2cc(C)n(C)n2)sc2c1CCCC2	none
CC(=O)c1ccc(NC(=O)CNS(=O)(=O)c2cccc(Cl)c2)cc1	p53 PUMA act 68
Cc1ccc(-c2noc(CCC(=O)Nc3ccccc3[N+](=O)[O-])n2)cc1	none
C[C@H]1CN([C@@H](C)CO)C(=O)c2cc(NC(=O)Cc3cn(C)c4ccccc34)ccc2O[C@H]1CN(C)C(=O)Nc1ccccc1	ID4 SMM active
COc1cc(O)cc2occ(-c3ccc(O)cc3)c(=O)c12	none
C[C@@H]1CN([C@H](C)CO)C(=O)c2cc(NC(=O)Cc3cn(C)c4ccccc34)ccc2O[C@H]1CN(C)C(=O)Nc1ccccc1	none
